Inconclusive results are not listed. Unmarked numbers belong to inactive results. Activity calls are given as the source filed them. The call rests on the fitted dose curve; in most records, active means well fitted cell-killing curve with a large enough effect in the repeat runs; inconclusive means weak or mixed curves; inactive means no such curve, though single readings can be large or run the other way.
On the % scale 0 is the no-effect control and ±100 the full control effect; potency means the concentration at half of the fitted maximal effect.

This test in a line: qHTS assay for identifying genotoxic compounds that show differential cytotoxicity against isogenic chicken DT40 cell lines with known DNA damage response pathways - Rad54/Ku70 mutant cell line (AID 743015). Further: nearly all actives have a fitted effect of over 60% in size. Conditions: DT40 Rad54/Ku70 mutant viability, CellTiter-Glo, 40 h; series mostly up to 66.8 µM; activity change, negative = cytotoxicity: at the top concentration. The text has this: National Center for Advancing Translational Sciences [NCATS]
NIH Chemical Genomics Center [NCGC]
U.S. Environmental Protection Agency [EPA]
National Institutes of Environmental Health Sciences [NIEHS]
National Toxicology Program [NTP]
U.S. Food and Drug Administration [FDA]
DNA repair pathways play a critical role in cellular homeostasis by repairing DNA damage induced by endogenous processes and xenobiotics. Isogenic chicken DT40 cell lines deficient in different DNA repair pathways can be used to identify genotoxic compounds and aid in characterizing the nature of the DNA damage induced. Two DNA repair-deficient cell lines with disrupted genes, Rad54/Ku70 or Rev3, were used to screen the Tox21 10K compound library. Possible genotoxicity was based on the presence of a significant increase in cytotoxicity in one or more of the DNA repair-deficient cell lines compared to that observed in the parental DNA repair-proficient cell line. CellTiter Glo viability assay (Promega, Madison, WI) was used to measure cell viability in these cells after compound treatment. This assay includes the data from the Rad54/Ku70 mutant cell line.
Tox21 Assay Protocol Summary:
300 DT40 mutant cells in 5 uL/well were dispensed into white, solid-bottom 1536-well plates using a Multidrop Combi (ThermoFisher Scientific, Waltham, MA) dispenser. After the assay plates were incubated at 37 C/5% CO2 for approximately 0.5 hour, 23 nL of compounds dissolved in DMSO, positive controls or DMSO only was transferred into the assay plate by a pintool work station (Kalypsys, San Diego, CA). The assay plates were incubated at 37 C/5% CO2 for 40 hours. After 5 uL per well of CellTiter-Glo reagent was added into each well of the assay plates, the plates were incubated for 30 min at room temperature and the luminescence intensity of the plates was measured using a ViewLux (PerkinElmer, Shelton, CT) plate reader.
For orientation: In qHTS, concentration-response curves come from the screen itself.
On to `COc1ccc2c(c1)c(CC(=O)OCC(=O)O)c(C)n2C(=O)c1ccc(Cl)cc1`, for which the “activity change, negative = cytotoxicity” value was 9.3%.

As to `Cc1ccc(Cl)cc1Cl`, the “activity change, negative = cytotoxicity” value was 10.2%.

With `NCCCNCCSP(=O)(O)O`, the “activity change, negative = cytotoxicity” value is 6.29%.

As to `c1cnc(N2CCN(Cc3ccc4c(c3)OCO4)CC2)nc1`, the “activity change, negative = cytotoxicity” value is -1.74%.

Consider `CC1=CC(C)C(C=O)CC1` (stereo not given), for which the “activity change, negative = cytotoxicity” value was -14.3%.

`COC(=O)CCSCCC(=O)OC`: the “activity change, negative = cytotoxicity” value is -3.79%.

As for `COCCc1ccc(OCC(O)CNC(C)C)cc1` (stereo not given), the Potency result is “inactive”.

`O=C(O)CN(CCOCCOCCN(CC(=O)O)CC(=O)O)CC(=O)O`: the “activity change, negative = cytotoxicity” value is 5.42%.

As to `CO[Si](CCCOCC1CO1)(OC)OC` (stereo not given), the “activity change, negative = cytotoxicity” value was -3.98%.

`CC(=O)CC(C)(C)C1CCCCC1`: the “activity change, negative = cytotoxicity” value was -25.2%.

`CC(C)(O)C(=O)c1ccccc1`: the “activity change, negative = cytotoxicity” value is 2.92%.

As to `Nc1c2c(nc3ccccc13)CCCC2O` (stereo not given), the “activity change, negative = cytotoxicity” value was 2.94%.

Turning to `CCN1CCC[C@H]1CNC(=O)c1cc(S(N)(=O)=O)ccc1OC`, the “activity change, negative = cytotoxicity” value was 11.1%.

Consider `CCOC(=O)[C@H](CCc1ccccc1)N[C@@H](C)C(=O)N1[C@H](C(=O)O)C[C@@H]2CCC[C@@H]21`, for which the “activity change, negative = cytotoxicity” value was 8.46%.

Regarding `CC(C)(c1ccc(O)cc1)c1ccc(O)cc1`, the Potency is 49.2 µM (active).

For `COCCCOCCCOC`, the “activity change, negative = cytotoxicity” value is 11.3%.

For the compound `Cc1nc2c([nH]1)c(=O)n(C)c(=O)n2Cc1ccco1`, the “activity change, negative = cytotoxicity” value was 13.3%.

As for `Cc1cccc(C)c1NC(=O)C(C)N` (stereo not given), the “activity change, negative = cytotoxicity” value is 12.4% [at 30.7 µM].

For `Cc1ccc(C#N)cc1`, the “activity change, negative = cytotoxicity” value is 5.41%.

With `CN1CC(=O)NC1=N`, the “activity change, negative = cytotoxicity” value was 17.4%.

Consider `NS(=O)(=O)c1cc(C(=O)O)cc(N2CCCC2)c1Oc1ccccc1`, for which the “activity change, negative = cytotoxicity” value was -4.07% [at 30.7 µM].

For `N[C@H]1CN(c2c(F)cc3c(=O)c(C(=O)O)cn(C4C[C@H]4F)c3c2Cl)CC12CC2` (stereo not given in full), the “activity change, negative = cytotoxicity” value was 6.93%.

In the case of `CCC(=O)OC(C)c1ccccc1` (stereo not given), the “activity change, negative = cytotoxicity” value was 5.92%.

For `CCCN(CCC)CCc1cccc2c1CC(=O)N2`, the “activity change, negative = cytotoxicity” value is 0.921%.

For `CS(=O)(=O)O`, the “activity change, negative = cytotoxicity” value is 3.2% [at 95.1 µM].

`CC1(C)CO[C@@H](CC(=O)O)CN1`: the “activity change, negative = cytotoxicity” value is 1.77%.

In the case of `NS(=O)(=O)c1cc2c(cc1Cl)NC(C1CC3C=CC1C3)NS2(=O)=O` (stereo not given), the “activity change, negative = cytotoxicity” value is 6.2%.

`O=C(O)c1ccccc1OP(=O)(O)O`: the “activity change, negative = cytotoxicity” value is 2.58%.

As for `CC(=O)Nc1ccc(S(N)(=O)=O)cc1`, the “activity change, negative = cytotoxicity” value is -2.3%.

For the compound `Cc1c(O)cccc1O`, the “activity change, negative = cytotoxicity” value is -8.44% [at 95.1 µM].

As for `O=C(O)Cc1ccc(CCNS(=O)(=O)c2ccc(Cl)cc2)cc1`, the “activity change, negative = cytotoxicity” value was 3.42%.

For the compound `CCOC(=O)CC(C)=O`, the “activity change, negative = cytotoxicity” value was 9.6% [at 95.1 µM].

For `Nc1ccccc1S(=O)(=O)O`, the “activity change, negative = cytotoxicity” value is 2.67%.

For `CCCN1CCCC[C@H]1C(=O)Nc1c(C)cccc1C`, the “activity change, negative = cytotoxicity” value was 0.0754%.

`CCCCCCCCCCCCN(CCCCCCCCCCCC)CCCCCCCCCCCC`: the “activity change, negative = cytotoxicity” value is 19.5%.

`O=C1CC2CC1C1CCCC21` (stereo not given): the “activity change, negative = cytotoxicity” value is 8.92%.

As for `N[C@H](C(=O)O)c1ccc(O)cc1`, the “activity change, negative = cytotoxicity” value is 3.32%.

In the case of `CCOC(=O)C(=O)OCC`, the “activity change, negative = cytotoxicity” value is -3.9%.

As to `C=CCS(=O)(=O)O`, the “activity change, negative = cytotoxicity” value is -5.99%.

For `CC1(C)C(O)C(C)(C)C1O` (stereo not given), the “activity change, negative = cytotoxicity” value is 2.58%.

The record behind these values is PubChem BioAssay (Tox21).
